Screening results: PubChem, National Center for Advancing Translational Sciences (NCATS)
In the library only some 19% were active in any assay of this set; here they are far more common.
HT1080 IDH1KD tx: kills HT-1080 cells with IDH1 knockdown; HT-1080 IDH1 knockdown viability, ATP luminescence, 48 h; Potency, µM (highest dose often 46.1 µM), usual class: cytotoxic; 360,000 tested, 2% active; AID 686971
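Knockdown cells (IDH1KD HT-1080) received compounds 2 h after plating at 750 cells/well and were kept 48 h at 37 °C in 5% FBS RPMI. A CellTiter-Glo luminescence read gave % activity for curve fitting.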
IL-1B inflam inh: inhibitors of inflammasome signaling (IL-1 beta secretion); activity change, % at 57.5 µM; AID 743279; 360,000 tested, 4.7% active; THP-1 LPS/ATP IL-1B secretion, AlphaLISA, 16 h; hits give low values; in the data active = activity change below about -50%; inconclusive = mostly about -30% to -49%
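THP-1 cells pretreated 1 hr with compounds (up to 57.5 uM final), then stimulated with LPS (250 ng/mL final) plus ATP (1.25 mM final); secreted IL-1B measured by AlphaLISA after 16 hr, decreased signal indicating inhibition.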
HT1080-NT tox: kills 2HG-producing HT-1080-NT fibrosarcoma cells | HT-1080-NT fibrosarcoma viability, CellTiter-Glo ATP luminescence, 48 h | 360,000 tested, 1.6% active | AID 686970 | Potency, µM (top dose mostly 46.1 µM), most hits filed as cytotoxic;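 note: NT is the 2HG producing partner of a matched IDH1 knockdown line; nearly all actives have a fitted effect of over 55% in size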
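Fibrosarcoma NT cells, 750 per well in 5% FBS RPMI, were exposed to compound for 48 hours. Viability: CellTiter-Glo luminescence.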
DT40 TDP1 no CPT: qHTS for Inhibitors of human tyrosyl-DNA phosphodiesterase 1 (TDP1): qHTS in cells in absence of CPT; DT40 Tdp1-/- hTDP1 cells, no CPT, ATP luminescence, 48 h; Potency, µM (highest dose often 46.2 µM), most hits filed as inhibitors; 420,000 tested, 15% active; note: nearly all actives have a fitted effect of over 55% in size
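Stably hTDP1-transfected Tdp1-null chicken DT40 cells were treated with library compounds minus camptothecin and grown for at least 48 hr at 37 °C, after which cellular ATP was quantified by luminescence.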
DT40 TDP1 CPT: growth inhibition of DT40 Tdp1-/-;hTDP1 cells with camptothecin (screen for TDP1 inhibitors); AID 686979; 420,000 tested, 12% active; chicken DT40 Tdp1-/-;hTDP1 cells + 20 nM CPT, ATP luminescence, 48 h; Potency, µM (doses to about 46.2 µM), usual class: inhibitors; note: nearly all actives have a fitted effect of over 55% in size
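Chicken DT40 Tdp1-/- cells stably complemented with human TDP1 were seeded at 400 cells/well in medium containing 20 nM camptothecin, exposed to pin-transferred compounds, and grown at 37 °C for at least 48 hr. Viability was read as ATP luminescence.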
A number is an active result; - = inactive; ? = inconclusive; . = not tested or not shown; [ ] = dose if it differs, or a comment. Unless noted, calls come from the whole dose curve; as a rule, active = well fitted curve in the direction sought with a large enough effect; inconclusive = small, poorly fitted or top-dose-only effect, or another doubt; inactive = no such curve, though single readings can be large; an effect the other way counts as inactive or inconclusive.

SMILES	HT1080 IDH1KD tx	IL-1B inflam inh	HT1080-NT tox	DT40 TDP1 no CPT	DT40 TDP1 CPT
CC(C)(C)OC(=O)NCCCCCNC(=O)c1nc[nH]c1C(=O)NCC(=O)OCc1ccccc1	-	-	-	15µM	?
CCN(CC)C1=CC(=[N+]2CCCC2)CC(C)(C)C1	?	-	?	0.52µM	0.52µM
COc1ccc(N2C(=O)CC(Sc3ncn[nH]3)C2=O)c(OC)c1 (stereo unspecified)	10µM	-	?	2.9µM	2.9µM
Cc1c(NC(=O)C(C)Sc2nc3ccccc3c(=O)n2CCO)c(=O)n(-c2ccccc2)n1C (stereo unspecified)	-	-	-	-	-
O=C(NCc1ccccc1Cl)c1ccc(CSCc2ccccc2Cl)o1	.	.	.	20.6µM	16.4µM
CCc1nc(N2CCN(S(=O)(=O)c3ccc(Br)cc3)CC2)c2c(C)c(C)sc2n1	-[9.24 µM]	-	-	23µM	?
COc1cc(OC)c(/C=C/c2nccc3ccccc23)c(OC)c1	.	.	.	0.1µM	0.0708µM
CCN(CC)c1nn2c(=O)c(C(=O)NCc3cccc(C)c3)cnc2s1	.	.	.	16µM	?
O=C(C1CCN(S(=O)(=O)Cc2ccccc2)CC1)N1CCN(c2ccc(F)cc2)CC1	.	.	.	?	23µM
CC1CCN(CC[S-])CC1.O.O.[Cl][Pt]	.	.	.	1.6µM	1.3µM
COc1cc(OC)c(NC(=S)NCc2ccccc2)cc1Cl	-	-	-	-	-
CCSc1nnc(NC(=O)CCNS(=O)(=O)c2ccccc2F)s1	-	-	-	-	-
CC(C)OC(=O)c1cccnc1SCC(=O)Nc1ccc(C(F)(F)F)cc1Cl	.	.	.	-	-
COc1ccc(CNC(=O)C(=O)Nc2ccccc2OC)cc1	.	.	.	-	-
Cc1c(C(=O)Nc2ccccc2Cl)oc2ccc(S(=O)(=O)N3CCCCCC3)cc12	.	.	.	13µM	5.8µM
C/C(=N\NC(=O)c1ccccc1)c1ccccc1F	-	-	-	-	-
COc1cc(C2c3c(oc4ccccc4c3=O)C(=O)N2Cc2ccccc2Cl)ccc1O (stereo unspecified)	.	.	.	-	-
Cc1cc(C)cc(NC(=O)CSc2nccn2-c2ccccc2)c1	.	.	.	23µM	?
O=c1[nH][nH]c(-c2ccccc2O)c1C(C[N+](=O)[O-])c1ccc(Cl)cc1Cl (stereo unspecified)	-	-	-	?	?
CCN(CC)C(=O)Cn1cc(SCC(=O)Nc2ccccc2C)c2ccccc21	.	.	.	-	-
O=C(CN1C(=O)C2CC=CCC2C1=O)Nc1nc(-c2ccc(F)c(F)c2)cs1 (stereo unspecified)	-	-	-	21µM	?
O=C(NCCCCc1ccccc1)Nc1ccc(F)cc1	-	-	-	-	-
CC(=O)c1ccc(S(=O)(=O)NC2CC(=O)N(c3ccc(C)c(C)c3)C2)cc1 (stereo unspecified)	-	-	-	15µM	15µM
COc1ccc(C(=O)Nc2cccc(-c3nc4cccnc4s3)c2C)c(OC)c1	.	.	.	12µM	21µM
Cc1cc(F)ccc1S(=O)(=O)Nc1ccc(C(=O)N2CCCCCC2)cc1	-	-	-	?	?
SMILES	HT1080 IDH1KD tx	IL-1B inflam inh	HT1080-NT tox	DT40 TDP1 no CPT	DT40 TDP1 CPT
COc1cccc(-n2c(-c3ccco3)nc3c(cnn3-c3ccc(C)cc3)c2=O)c1	.	.	.	14.6µM	14.6µM
O=CN1CCN(C(=O)c2ccc([N+](=O)[O-])cc2)CC1	-	-	-	-	-
Cc1cccc(NC(=O)CSc2nnc(-c3cc(C)n(-c4ccccc4)c3C)o2)c1C	-	-79.8	-	?	-
COc1ccc(-c2csc(NCCc3nc4cc(Cl)c(Cl)cc4n3CCCO)n2)cc1	?	-58	-	18µM	?
CCCCN(C(=O)CCCSc1nc2ccccc2[nH]1)c1c(N)n(Cc2ccccc2)c(=O)[nH]c1=O	-	-90	-	-	-
O=C(CCCC(=O)NN=Cc1ccccc1Cl)NN=Cc1ccccc1Cl	-	-	-	16µM	16µM
Cc1ccc(C(=O)N2CCN(c3ccccn3)CC2)cc1	-	-	-	-	-
COc1ccc2cc(CN(C(=O)Nc3ccccc3OC)C3CCCC3)c(=O)[nH]c2c1	?	?	-	?	?
CC(=O)c1cccc(NC(=O)c2cc(C)nc3c2c(C)nn3-c2cccc(Cl)c2C)c1	.	.	.	18µM	?
COc1cc(/C=C/c2ccc3cccc([N+](=O)[O-])c3n2)ccc1OCC(=O)O	-	-	-	-	-
COc1ccc(-n2c(C)c(C)c3c(NCCCN(C)C)ncnc32)cc1	-	-	-	-	-
COc1ccc(NC(=O)CSc2nc(-c3ccccc3)[nH]c2-c2ccccc2)cc1OC	.	.	.	8.2µM	15µM
CN(C)c1ccc(NC(=O)c2cc3c(=O)n4ccccc4nc3n2C)cc1	-	?	-	15µM	?
Cc1ccc(C(=O)NCCc2nnc3ccc(N4CCCC4)nn23)cc1	-	-	-	-	-
COc1ccccc1NS(=O)(=O)c1cc(NC(=O)c2ccco2)ccc1N1CCOCC1	-	-	-	?	?
N#C/C(=C\C=C\c1ccccc1)C(=O)Nc1ccccc1	-	-	-	-	-
COC(=O)C1=C(C)NC(=O)CC1c1cccc(Cl)c1Cl (stereo unspecified)	-	-	-	?	?
CC1=C(C(=O)OCC2CCCCC2)C(c2cccc(Cl)c2Cl)CC(=O)N1 (stereo unspecified)	.	.	.	-	-
Cc1ccc(NC(=S)N=Nc2c(O)n(C)c3ccc(S(=O)(=O)N4CCOCC4)cc23)cc1	?	-	-	2.59µM	2.59µM
COc1ccc(C(=O)C2CCCN(Cc3cnc(N4CCCC4)s3)C2)cc1OC (stereo unspecified)	-	-	-	?	-
CCOc1ccc(NC(=O)Cn2cc(C(=O)c3ccc(CC)cc3)c(=O)c3cc(OC)c(OC)cc32)cc1	.	.	.	?	-
CCn1nc(C)c(/C=N/NC(=O)c2ccc3c(c2)c(C)c(C)n3Cc2ccccc2)c1C	-	-	-	10µM	10µM
CCN(CC)S(=O)(=O)c1ccc2c(c1)nc(CCC(=O)Nc1cccc(C(F)(F)F)c1)n2CC	-	?	-	?	29.1µM
CN(C)C(=O)c1ccc(-n2cccn2)nc1	-	-	-	-	-
CC(=NC1CC1)c1c(-c2ccccc2)[nH]n(-c2nc3ccccc3s2)c1=O	-	.	-	22.4µM	?
Cc1cc(N)n2ncc(-c3ccc(Cl)cc3)c2n1	?	-	?	?	18µM
CCOC(=O)c1sc2c(c1C)c(=O)n(CCO)c(=O)n2Cc1ccccc1	-	-	?	16.4µM	14.6µM
